Hits are enriched below; roughly 7.7% of the tested compounds scored in any of these assays.
HCMV inh – qHTS Assay for inhibitors of the human cytomegalovirus (HCMV); HFF cells, HCMV-luciferase reporter, 72 h; stronger effect = lower value; activity change, negative = inhibition, % at 57.5 µM; 4.5% of 410,000 active; AID 1259415, 2018; in the data active = activity change below about -60%; inconclusive = no clear call, values can overlap the other calls; inactive = above about -39%
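Inhibition of viral replication was scored as loss of reporter luminescence in HFFs infected with HCMV-luciferase (MOI 1 PFU/cell) for 72 h; compounds tested at 2 doses, normalized to buffer and Salinomycin controls.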
Tb PYK inh – qHTS of Trypanosoma Brucei Inhibitors | pyruvate kinase (Trypanosoma brucei), Q57TT1 | TbPYK enzyme, Kinase-Glo Plus ATP luminescence, 45 min | Potency, µM (series often up to 76.8 µM), usual class: inhibitors | 0.12% of 410,000 active | AID 624173, 2012; also: nearly all actives have a fitted effect of over 50% in size
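Enzyme and substrate buffer are dispensed first and compound is pin-transferred. ADP at 130 uM final then starts the reaction, which runs 45 min at room temperature. Detection reagent is added for 10 min before luminescence is imaged.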
Sm TGR block – qHTS Assay for the Inhibitors of Schistosoma Mansoni Peroxiredoxins. Schistosoma mansoni thioredoxin glutathione reductase (TGR), Q962Y6. purified TGR, DTNB reduction, TNB absorbance 405 nm. Potency, µM (top dose mostly 114 µM), usual class: inhibitors. 3% of 360,000 active; also: nearly all actives have a fitted effect of over 60% in size
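First, TGR (20 nM dispensed) and NADPH were mixed with compound. Second, a 15 min room-temperature incubation followed. Third, further NADPH and then DTNB were added to start the reaction. Finally, TNB absorbance was monitored kinetically.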
FMDV inh – High Throughput Screening for Foot and Mouth Disease Virus Antivirals | 1.2% of 410,000 active | FMDV antiviral cell-based qHTS | Potency, µM (top dose mostly 57.9 µM), usual class: inhibitors; calls by dose curve; tested in HEK293T cells; also: read-out not given here; nearly all actives have a fitted effect of over 45% in size
RE007 growth inh – qHTS Assay for Inhibitors of the HIV-1 protein Vpr | Potency, µM (highest dose often 92.2 µM), actives largely listed as inhibitors | 0.21% of 360,000 active | S. pombe RE007 Vpr strain, BacTiter-Glo ATP luminescence, 24 h | AID 651644, 2012; active = well fitted falling curve with a large enough effect; inconclusive = small, poorly fitted or top-dose-only effect; inactive = no such curve, though single readings can be large or run the other way; also: nearly all actives have a fitted effect of over 50% in size
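Fission yeast strain RE007, carrying one chromosomally integrated HIV-1 vpr copy, was seeded at OD 0.01 in PMG+AL medium with 23 nL pinned compound. After 24 h at 30 °C and 99% humidity, viability was read by BacTiter-Glo luminescence.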
Giardia FBPA inh – qHTS Assay for Inhibitors of Fructose-1,6-bisphosphate Aldolase from Giardia Lamblia; A8B2U2; purified Giardia FBPA; Potency, µM (highest dose often 59.6 µM), most hits filed as inhibitors; 0.71% of 290,000 active; AID 2451, 2010; also: nearly all actives have a fitted effect of over 55% in size
Target sequence (A8B2U2 whole entry, looked up): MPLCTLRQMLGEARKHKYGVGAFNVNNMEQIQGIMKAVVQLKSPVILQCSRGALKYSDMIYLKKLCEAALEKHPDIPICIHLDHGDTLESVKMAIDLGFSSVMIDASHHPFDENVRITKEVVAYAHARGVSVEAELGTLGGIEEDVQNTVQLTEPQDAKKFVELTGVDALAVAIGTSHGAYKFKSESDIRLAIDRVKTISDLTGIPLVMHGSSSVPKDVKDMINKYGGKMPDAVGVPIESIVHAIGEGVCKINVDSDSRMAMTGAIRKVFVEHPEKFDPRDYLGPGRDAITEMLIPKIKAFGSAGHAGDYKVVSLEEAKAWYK
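Giardia FBPA (40 nM reagent) was preincubated 10 min at RT with compound (up to 57.5 uM final), then substrate plus GAPDH/TPI/NAD/arsenate coupling system with diaphorase/resazurin was added; resorufin fluorescence (525/598 nm) was read after 20 min.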
A number is an active result; 0 = inactive; ? = inconclusive; - = no result given; + = active, no number; [ ] = another dose, or the depositor's remark. Unless noted, calls follow the shape of the dose curve; as a rule, active = well fitted curve in the direction sought with a large enough effect; inconclusive = small, poorly fitted or top-dose-only effect, or another doubt; inactive = no such curve, though single readings can be large; an effect the other way counts as inactive or inconclusive.

SMILES | HCMV inh | Tb PYK inh | Sm TGR block | FMDV inh | RE007 growth inh | Giardia FBPA inh
N#Cc1nc(COc2cccc(Cl)c2)oc1NCCc1ccccc1 | 0 | 0 | 0 | 0 | - | -
COC(=O)C1CCN(C2CN(Cc3cn(Cc4ccc(C(F)(F)F)cc4)nn3)S(=O)(=O)C2)CC1 (centres undefined) | 0 | - | - | - | - | -
Cc1ccc(NC(=O)Cn2c(=O)ccc3cc(S(=O)(=O)N4CCCC4)ccc32)cc1C | 0 | 0 | 0 | 0 | - | -
Cc1cc(C(=O)COC(=O)CNC(=O)c2ccccc2)c(C)n1CC1CCCO1 (centres undefined) | 0 | 0 | 0 | 16µM | 0 | 0
CN1C(=O)CC(N2CCC(C(N)=O)(N3CCCCC3)CC2)C1=O (centres undefined) | 0 | 0 | 0 | 0 | 0 | 0
CCN(C(=O)CSc1nnc(Nc2cccc(C)c2C)s1)C1CCS(=O)(=O)C1 (centres undefined) | 0 | 0 | 0 | 0 | 0 | 0
CC1CCN(c2ccc(-c3cccs3)nn2)CC1 | -66 | ? | ? | 7.9µM | ? | 0
CCCCNC(=O)CSc1nc2cc3c(cc2c(=O)n1Cc1ccc(C(=O)NCCc2ccc(OC)c(OC)c2)cc1)OCO3 | 0 | 0 | 0 | 0 | - | -
CCCCCC1CC(CC#CCN2CCOCC2)C(=O)O1 (centres undefined) | 0 | 0 | 22.4µM | 0 | 0 | 0
CC1(C(=O)Nc2ccc(Cl)c(Cl)c2)CCN1Cc1ccccc1OC(F)F (centres undefined) | 0 | 0 | - | 32µM | 0 | -
O=C(Nc1ccccc1C(=O)OCc1cc(=O)n2c3c(sc2n1)CCCC3)c1ccccc1 | -83 | 0 | 0 | 0 | - | -
O=C(Nc1ccccc1)Nc1cc(Cl)cc(Cl)c1 | -91 | 0 | 0 | 0 | 0 | 0
CCN(C(=O)CSc1nnc(NCc2ccccc2)s1)C1CCS(=O)(=O)C1 (centres undefined) | -74 | 0 | 0 | 0 | 0 | 0
CCc1ccc(NC(=O)C2CCN(S(=O)(=O)c3ccc4[nH]c5c(c4c3)CCCCC5)CC2)cc1 | + | 0[15.4 µM] | 0 | 0 | - | -
CC(=O)[C@H]1CC[C@H]2[C@@H]3CC=C4C[C@@H](OS(=O)(=O)O)CC[C@]4(C)[C@H]3CC[C@]12C | -71 | 0 | - | 0 | 0[18.4 µM] | -
CCOC(=O)[C@]12Cc3ccc(C)cc3[C@H]1N(C1CCCCC1)C(=O)c1cc(OC)ccc12 | -103 | 0 | - | 28µM | 16µM | -
Cc1cc(C(=O)CSc2nnc(Nc3ccccc3F)s2)c(C)n1CC1CCCO1 (centres undefined) | 0 | 0 | 0[11.4 µM] | ? | 0 | 0
Cc1ccc(C(c2cccc(Br)c2)c2c(C)[nH]c3ccccc23)s1 (centres undefined) | 0 | 0 | 25.1µM | 0 | - | -
N#Cc1nc(Nc2ccccc2)nc(NC2CCCCC2)n1 | - | - | - | - | - | 0
O=C(O)CCCN1C(=O)C2C3C=CC(C2C1=O)C1C(=O)N(CCCC(=O)O)C(=O)C31 (centres undefined) | 0 | 0 | 0 | 0 | 0 | 0
COc1ccc(CCNc2nc(N3CCCCC3)nc(N3CCCCC3)n2)cc1OC | 0 | 0 | 0 | 0 | 0 | 0
Cc1ccc(S(=O)(=O)c2nc(S(C)(=O)=O)sc2NCc2ccccc2)cc1 | 0 | 0 | 0 | 0 | - | -
Cc1ccc(/C=C/C2=Cc3c(sc(NC(=O)CSc4n[nH]c(N)n4)c3C#N)C(C)(C)C2)o1 | - | - | 2.5µM | - | - | 0
CS(=O)(=O)Nc1ccccc1C(=O)OCc1cc(=O)n2nc(C3CCCCC3)sc2n1 | 0 | 0 | 0 | 0 | - | -
CCc1nn2cc(C(=O)c3cc(Cl)ccc3O)cnc2c1-c1ccc(F)cc1 | -70.1 | 0 | 0 | ? | 0 | 0
SMILES | HCMV inh | Tb PYK inh | Sm TGR block | FMDV inh | RE007 growth inh | Giardia FBPA inh
Cc1ccc(Cl)cc1N1CCN(C(=O)CSc2nnc3n2C(C)(C)Cc2ccccc2-3)CC1 | 0 | ? | 0 | 13µM | 0 | 0
FC(F)Oc1ccc(NC(=S)NCc2ccccc2)cc1 | 0 | 0 | 0 | 0 | 0 | 0
COc1cccc(NC(=O)C(=O)NCCCn2ccnc2)c1 | -63.9 | 0 | 0 | 0 | 0 | 0
O=S(=O)(c1ccc(Cl)cc1)c1nc(-c2ccccc2F)oc1NCc1ccccc1 | 0 | 0 | 0 | 0 | - | -
CCOC(=O)CSc1nc2cc3c(cc2c(=O)n1CCCC(=O)NCCc1ccc(OC)c(OC)c1)OCO3 | 0 | 0 | 0 | 0 | - | -
CCOc1ccccc1CNC(=O)c1c(C)oc2ncnc(N3CCOCC3)c12 | ? | 0 | 0 | 0 | - | -
FC(F)(F)COc1nc(N/N=C/c2cccnc2)nc(N2CCCCC2c2ccccn2)n1 (centres undefined) | -71.7 | 0 | 0 | 0 | 0 | 0
CN(C)c1ccc(CNC(=O)CN2C(=O)C3CCCCN3c3ccc(C(=O)N4CCCC4)cc32)cc1 (centres undefined) | 0 | 0 | 0 | 0 | - | -
O=C(/C=C/c1ccncc1)c1ccc2c(c1)OCCO2 | 0 | 0 | 44.7µM | 28.2µM | 0 | 0
CC(=O)C1CCC2C3CCC4=CC(=O)CC[C@@]4(C)C3CC[C@]12C (some centres undefined) | - | - | - | 22µM | - | 0
COc1ccc(CCNc2c3ccccc3nc3ccccc23)cc1OC | -102.4 | 0 | 0 | 0 | 0 | 0
CCOc1ccc2c(c1)nc(SCC(=O)c1ccc(Br)s1)n2C | 0 | 0 | 35µM | 0 | 0 | 0
CCN1CCN(C(c2ccccc2)c2nnnn2Cc2ccc(OC)cc2)CC1 (centres undefined) | 0 | 0 | 0 | 0 | 0 | 0
CCCCc1nn2c(=O)cc(COC(=O)c3ccc(NC(=O)c4cccs4)cc3)nc2s1 | 0 | 0 | 0 | 0 | - | -
COc1cccc(-c2cn3ncsc3n2)c1 | 0 | 0 | 0 | 0 | - | -
N#CC1=C(N)C(C#N)(C#N)C(c2cccnc2)C2CC(c3ccccc3)CC=C12 (centres undefined) | - | 0 | ? | 0 | 0 | 0
COc1ccc(C2=CSC3=C(C(=O)c4cccc(S(=O)(=O)N(C)C)c4)CCN23)cc1 | 0 | ? | 1µM | 0 | 0 | 0
COc1ccc(CCn2c(C)cc(C(=O)CSc3nnc(N)s3)c2C)cc1 | - | 0 | 0 | 28µM | 0 | 0
CC1(C(=O)NNC(=O)c2ccc(=O)oc2)CC1Br (centres undefined) | 0 | 0 | 10µM | 0 | 0 | 0
